From PubChem
HT1080NT lethal = kills 2HG-producing HT-1080-NT fibrosarcoma cells. Potency, µM (highest dose often 46.1 µM), inactives show at the highest dose activity, negative = less viability, usual class: cytotoxic. actives 1.6% (n = 360,000). HT-1080-NT fibrosarcoma viability, CellTiter-Glo ATP luminescence, 48 h;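 also: NT is the 2HG producing partner of a matched IDH1 knockdown line; potency is read from the fitted curve at half-maximal effect; 0% = DMSO-treated cells and -100% = media-only wells without cells; nearly all actives have a fitted effect of over 55% in size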
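Compounds were tested in concentration-response format on HT-1080-NT cells for 48 hours at 37 degrees C. Cell viability came from CellTiter-Glo luminescence; curves were classified by r2, response magnitude and activity.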
HT1080 IDH1KD tx = toxicity to HT-1080 IDH1 knockdown cells (counter line) | HT-1080 IDH1 knockdown viability, ATP luminescence, 48 h | Potency, µM (series often up to 46.1 µM), for the others: at the top dose activity, negative = toxicity, hits mostly cytotoxic | actives 2% (n = 360,000) | AID 686971;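 also: potency is read from the fitted curve at half-maximal effect; 0% = DMSO wells and -100% = cell-free medium wells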
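Cytotoxicity counter-line: IDH1KD HT-1080, 48 h, CellTiter-Glo. Curves classed by r2, magnitude and activity.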
TDP1 cell noCPT = qHTS for Inhibitors of human tyrosyl-DNA phosphodiesterase 1 (TDP1): qHTS in cells in absence of CPT | Potency, µM (series often up to 46.2 µM), for the others: top-dose activity change, negative = growth inhibition, usual class: inhibitors | actives 15% (n = 420,000) | DT40 Tdp1-/- hTDP1 cells, no CPT, ATP luminescence, 48 h; also: potency is read from the fitted curve at half-maximal effect; nearly all actives have a fitted effect of over 55% in size
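No-CPT arm: Tdp1-/-;hTDP1 DT40 cells (400/well) plus compounds, incubated ≥48 hr at 37 °C. Readout CellTiter-Glo luminescence.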
IL1B secr inh = blocks inflammasome-driven IL-1 beta release. THP-1 LPS/ATP IL-1B secretion, AlphaLISA, 16 h; stronger effect = lower value. activity change, % at 57.5 µM. actives 4.7% (n = 360,000); in the data active = activity change below about -50%; inconclusive = mostly about -30% to -49%
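THP-1 cells pretreated 1 hr with compounds (up to 57.5 uM final), then stimulated with LPS (250 ng/mL final) plus ATP (1.25 mM final); secreted IL-1B measured by AlphaLISA after 16 hr, decreased signal indicating inhibition.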
TDP1 cell CPT = DT40-hTDP1 cell growth loss with CPT; chicken DT40 Tdp1-/-;hTDP1 cells + 20 nM CPT, ATP luminescence, 48 h; Potency, µM (top dose mostly 46.2 µM), for inactives: at the highest dose activity change, negative = growth inhibition, most hits filed as inhibitors; actives 12% (n = 420,000); AID 686979; also: potency is read from the fitted curve at half-maximal effect; nearly all actives have a fitted effect of over 55% in size
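Chicken DT40 Tdp1-/- cells complemented with human TDP1, 400 cells/well, exposed to compounds plus 20 nM camptothecin for at least 48 h at 37 C; viability read as ATP content by CellTiter-Glo luminescence.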
* marks the source's active call; other numbers are inactive results; ? = inconclusive; / = no result given; ! = a repeat was not active; [ ] = dose if it differs, or a comment. Hits are enriched below; roughly 19% of the tested compounds scored in any of these assays. Unless noted, calls follow the shape of the dose curve; as a rule, active = well fitted curve in the direction sought with a large enough effect; inconclusive = small, poorly fitted or top-dose-only effect, or another doubt; inactive = no such curve, though single readings can be large; an effect the other way counts as inactive or inconclusive. Unless noted, % is scaled to controls: 0 for no effect and ±100 for the full control effect.

SMILES	HT1080NT lethal	HT1080 IDH1KD tx	TDP1 cell noCPT	IL1B secr inh	TDP1 cell CPT
CCC(C)Sc1cccc(-c2nc3ccc(C)cn3c2NCc2ccccc2)c1 (stereo not drawn)	?	?	21µM*	-104*!	16µM*
CSc1ccc(CNC(=O)C2CCCN(S(=O)(=O)N(C)c3ccc(F)cc3)C2)cc1 (stereo not drawn)	/	/	21µM*	/	23µM*
CCN1C(=O)S/C(=C\c2ccc(N3CCOCC3)cc2C)C1=O	27%	4%	16µM*	-54*	15µM*
Cc1ccc(S(=O)(=O)c2nc(S(C)(=O)=O)sc2N(C)C)cc1	17%	6%	-9%	-11	-9%
CC(=O)Nc1cccc(-c2ccnc3c2CC(C)(C(=O)Nc2cccnc2)O3)c1 (stereo not drawn)	?	16%	-29%	28	-28%
CCOC(=O)C1=CCN(S(=O)(=O)c2ccc(F)cc2)C1c1cccc(C)c1 (stereo not drawn)	0%	0%	?	40	?
CCN(CC)CCN1C(=O)/C(=C\c2ccc(Cl)c([N+](=O)[O-])c2)SC1=Nc1ccc(OC)cc1	2.6µM*	3.3µM*	16µM*	-99*	21µM*
CCCCC[C@@H](C)N1C[C@H](COCc2ccccc2)Oc2cc(N3CCC[C@@H]3CO)ccc2S1(=O)=O	?	?	18µM*	-27	?
O=C(O)c1ccccc1C(=O)OCCCc1ccncc1	0%	4%	-2%	14	-2%
Cc1ccc(CNC(=O)CN(C)S(=O)(=O)c2ccc3c(c2)c(=O)n(C)c(=O)n3C)cc1	/	/	-6%	/	-8%
Cc1ccc(S(=O)(=O)N2CCC(n3c(C)nc4cccnc43)CC2)c(C)c1	/	/	7.3µM*	/	6.5µM*
CC[N+](CC)(CCNC(=O)C(=O)NCC[N+](CC)(CC)Cc1ccccc1Cl)Cc1ccccc1Cl	/	/	10%	/	-9%
CCOC(=O)c1sc(NC(C)=O)cc1C	0%	3%	1%	-20	-28%
Cc1cc(C)cc(NC(=O)CCCn2c3ccccc3c(=O)c3ccccc32)c1	/	/	23µM*	/	?
N#CC1(C#N)COC23CCCCC2C1(C#N)C(=N)O3 (stereo not drawn)	-4%	-13%	5.8µM*	-53*	5.8µM*
Cc1cccc(N(C(=O)Cn2nnc3ccccc32)C(C(=O)NC(C)(C)C)c2ccsc2)c1C (stereo not drawn)	2%	4%	16µM*	-13	?
CCCn1c(=O)c2c(C(F)(F)F)cc(-c3ccco3)nc2n(CCC)c1=O	3%	-4%	-11%	12	-32%
CN1c2ccsc2/C(=N/Nc2ccccc2)CS1(=O)=O	-23%	?	1.3µM*	?	4.1µM*
CCOc1ccccc1NC(=O)C1CCN(C(=O)Cc2ccccc2)CC1	0%	-5%	-18%	-6	0%
Cc1ccc(NS(=O)(=O)c2ccc(NC(=O)C3CC3)cc2)cc1C	-11%	?	?	-2	18µM*
CN1CCN(c2ccc(NC(=O)COc3ccccc3[N+](=O)[O-])cc2)CC1	1%	5%	?	4	-2%
Cc1cc2c(cc1S(=O)(=O)N(C)C1CCCCC1)OCC(=O)N2	8%	0%	23µM*	36	?
COC(=O)c1ccc(COC(=O)CNC(=O)CNC(=O)c2ccc(C)cc2)cc1	3%	6%	16%	-13	-16%
Cn1c(=O)c2c(-c3ccccc3)n(Cc3cccnc3)cc2n(C)c1=O	16%	12%	8%	30	-5%
CCN(CC)c1ccc(N=Cc2ccc([N+](=O)[O-])o2)cc1	18µM*	?	10µM*	-67*	5.8µM*
SMILES	HT1080NT lethal	HT1080 IDH1KD tx	TDP1 cell noCPT	IL1B secr inh	TDP1 cell CPT
CCCC/C(O)=C1\C(=O)CC(C)(C)CC1=Nc1ccccc1OC	6%[9.24 µM]	2%	?	0	?
Cc1ccc2nc(-c3ccc(Cl)cc3)c(Cc3ccccc3C(F)(F)F)n2c1	3%	6%	?	-11	26µM*
Cc1ccc(NC(=O)COc2ccc(-c3nnco3)cc2)cc1S(=O)(=O)N1CCOCC1	-9%	2%	13µM*	-23	?
Cc1cc(NC(=O)c2ccc(C#N)cc2)n(-c2ccccn2)n1	22%	3%	?	0	-19%
CC(C)(C)NC(=O)N1CCN(c2ncccc2C(F)(F)F)CC1	3%	15%	-18%	24	-6%
CC(C(=O)NCc1ccco1)n1ccc2cc(S(=O)(=O)N3CCCC3)ccc21 (stereo not drawn)	-6%	-2%	-8%	40	-22%
CC(=O)Nc1ccc(NC(=O)C(C)OC(=O)c2ccc(S(=O)(=O)N3CCCCC3)cc2)cc1 (stereo not drawn)	23µM*	?	?	13	2%
Cc1ccc(C(=O)Nc2cccc(C(=O)N3CCOCC3)c2)cc1	-1%	3%	-1%	4	-19%
Cc1nn(-c2ccccc2)cc1/C=N/NC(=O)c1cccs1	8%	3%	?	-22	?
c1ccc2c(c1)oc1c(-c3ccc4nccn4c3)cccc12	?	?	?	23	?
CC(C)(C)c1ccc(S(=O)(=O)NC(=O)C2(C)CCN2C(=O)CC2CCCCC2)cc1 (stereo not drawn)	-5%	4%	-5%	3	-13%
Cc1ccc(OCc2nc(-c3ccc(C(=O)N4CCN(c5cccc(C(F)(F)F)c5)CC4)cc3)oc2C)cc1	/	/	?	/	16µM*
FC(F)Oc1ccc(-c2c[n+]3c(n2-c2ccccc2)CCCCC3)cc1	?	?	1.5µM*	?	2.1µM*
COc1cccc(CNC(=O)c2ccc3c(c2)nc2n3CCC(C)C2)c1OC (stereo not drawn)	/	/	-17%	/	-26%
COc1ccc(/C(C)=N/N2C(=O)c3ccccc3NC2c2ccc(O)c(OC)c2)cc1 (stereo not drawn)	-3%	2%	-8%	-11	-18%
O=C(Cn1nnc(-c2ccc(F)cc2)n1)Nc1cccc(S(=O)(=O)N2CCCC2)c1	-25%	-15%	?	13	21µM*
